Measured values: PubChem BioAssay (NCATS)
Inconclusive results are not listed. Entries that show only a call come without a potency. Unmarked numbers belong to inactive results. Calls of active or inactive are those of the source. Calls come from the whole dose curve; as a rule, active = well fitted curve in the direction sought with a large enough effect; inconclusive = small, poorly fitted or top-dose-only effect, or another doubt; inactive = no such curve, though single readings can be large; an effect the other way counts as inactive or inconclusive.

Target: Rap guanine nucleotide exchange factor 3 (Homo sapiens) (UniProt O95398)
Test: Counterscreen qHTS for antagonist of cAMP-regulated guanine nucleotide exchange factor 3 (EPAC1) (AID 1645888);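 note: fluorescence loss as bound BODIPY-GDP is released from Rap1B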
Conditions: Rap1B-BODIPY-GDP nucleotide exchange, fluorescence; series mostly up to 154 µM
Method in brief: (§1)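 Rap1B-BODIPY-GDP 250 nM + GDP 50 uM; cpds 7-pt, final 9.74 nM–152 uM (activator mode) or from 7.32 nM upwards (inhibitor mode); RT; FI 480/540 nm at 5 and 30 min, then ± cAMP, reread.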

Rap guanine nucleotide exchange factor 3 (Homo sapiens), sequence (O95398 whole entry, looked up): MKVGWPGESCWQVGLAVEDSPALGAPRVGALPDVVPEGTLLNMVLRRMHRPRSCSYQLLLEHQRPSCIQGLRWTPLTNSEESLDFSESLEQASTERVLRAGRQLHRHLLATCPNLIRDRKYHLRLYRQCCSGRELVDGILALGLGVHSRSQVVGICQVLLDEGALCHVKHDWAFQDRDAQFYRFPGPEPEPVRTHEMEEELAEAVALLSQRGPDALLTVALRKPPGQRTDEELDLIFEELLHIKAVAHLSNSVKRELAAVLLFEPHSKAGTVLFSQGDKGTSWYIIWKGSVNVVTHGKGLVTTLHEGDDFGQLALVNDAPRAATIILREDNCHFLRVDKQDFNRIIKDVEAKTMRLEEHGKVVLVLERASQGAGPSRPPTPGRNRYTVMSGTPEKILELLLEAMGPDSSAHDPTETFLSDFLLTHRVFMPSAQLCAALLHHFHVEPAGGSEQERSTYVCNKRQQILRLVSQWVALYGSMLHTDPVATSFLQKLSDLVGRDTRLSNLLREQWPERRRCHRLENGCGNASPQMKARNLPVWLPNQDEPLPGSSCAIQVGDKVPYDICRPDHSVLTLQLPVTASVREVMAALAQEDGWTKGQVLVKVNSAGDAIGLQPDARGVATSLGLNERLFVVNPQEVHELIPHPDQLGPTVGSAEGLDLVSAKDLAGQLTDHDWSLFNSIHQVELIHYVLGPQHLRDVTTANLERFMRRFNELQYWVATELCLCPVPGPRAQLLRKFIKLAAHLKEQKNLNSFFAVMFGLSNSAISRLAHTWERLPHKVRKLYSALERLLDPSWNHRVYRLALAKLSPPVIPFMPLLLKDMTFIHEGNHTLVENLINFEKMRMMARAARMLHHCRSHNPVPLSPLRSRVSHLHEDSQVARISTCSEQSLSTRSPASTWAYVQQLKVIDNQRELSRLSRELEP

SMILES	Potency	activity change, negative = inhibition
CN(C)CCCN(C(=O)COc1ccc(Cl)cc1)c1nc2cc3c(cc2s1)OCCO3	inactive	
O=C1c2cccc3cccc(c23)N1Cc1ccc(F)cc1		-16.7% [at 30.8 µM]
N#Cc1c(-c2ccccc2)nc(SCc2cccc(Cl)c2)[nH]c1=O	inactive	
CC(Sc1ccccc1)C(=O)NNC(=O)c1csc(N2CCOCC2)n1 (stereo unspecified)		1.84% [at 30.8 µM]
Cc1nn(CCc2nn[nH]n2)c2nc(-c3ccc(C4CCCCC4)cc3)cc(C(F)(F)F)c12	inactive	
CCOC(=O)c1ccc(N2C(=O)c3[nH]nc(-c4ccc(OCC)cc4)c3C2c2cccs2)cc1 (stereo unspecified)	inactive	
COc1ccc(CNC(=O)c2cc(=O)c3cc(C)ccc3o2)cc1	inactive	
O=C(COc1ccccc1Cl)Nc1cccc(S(=O)(=O)NC2=NCCCCC2)c1	inactive	
Cc1ccc2nc(-c3ccc(NC(=O)c4ccco4)cc3)[nH]c2c1		-13% [at 30.8 µM]
Cc1ccc(-c2nc3ccc(Br)cn3c2Cc2ccccc2C(F)(F)F)cc1	inactive	
COc1cc(/C=C2\SC(=O)N(CC(=O)Nc3cccc(C)c3)C2=O)cc([N+](=O)[O-])c1O	inactive	
COc1ccc(NC(=O)Cn2cnc3sc(C)c(S(=O)(=O)N4CCOCC4)c3c2=O)c(OC)c1		-23.9% [at 30.8 µM]
COc1ccc(NC(=O)CS(=O)(=O)Cc2ccccc2)c([N+](=O)[O-])c1		-9.05% [at 30.8 µM]
COC(=O)C1(Cc2ccccc2)NC(c2ccc(F)cc2)C2C(=O)N(C)C(=O)C21 (stereo unspecified)		4.27% [at 30.8 µM]
NC(=O)c1sc(=S)n2c1[nH]c(=O)c1sccc12	inactive	
CCOC(=O)c1cc2n(c1N)-c1ccccc1C2=O	inactive	
CC(=O)NC(CCS(C)(=O)=O)C(=O)Nc1cc(C)on1 (stereo unspecified)	inactive	
NS(=O)(=O)c1ccc(-c2cccc(/C=C3\SC(=O)NC3=O)c2)cc1	inactive	
O=c1cc(-c2ccccc2)nc2c(-c3ccccc3)c(C(F)(F)F)[nH]n12	inactive	
CCCOc1c(OC)cccc1C1CC(=O)Nc2cc(OC)c(OC)c(OC)c21 (stereo unspecified)	inactive	
CCCc1cc2c(cc1N(C)S(=O)(=O)c1ccccc1)OCO2	inactive	
Cc1ccc2[nH]cc(C(c3ccccc3)c3cccs3)c2c1 (stereo unspecified)	inactive	

Target: Rap guanine nucleotide exchange factor 3 (Homo sapiens) (UniProt O95398)
Test: Counterscreen qHTS for agonist of cAMP-regulated guanine nucleotide exchange factor 3 (EPAC1) (AID 1645889); note: nearly all actives have a fitted effect of over 40% in size; note: potency is the fitted concentration of half-maximal effect
Conditions: EPAC1 Rap1B-BODIPY-GDP exchange, fluorescence; series mostly up to 154 µM
Method in brief: as §1

SMILES	Potency	activation
CCN1/C(=C/c2ccc3cc(C)ccc3[n+]2CC)Sc2ccccc21	inactive	
COc1ccc(N2CCN(C(=O)CSc3ncn[nH]3)CC2)cc1	inactive	
CN(C)C(=S)Oc1ccccc1-c1ccccc1OC(=S)N(C)C	inactive	
Clc1ccc(-c2cc3ccccc3nc2N2CCOCC2)cc1	inactive	
Cc1ccsc1C(=O)OCC(=O)NCCNC(=O)COC(=O)c1sccc1C	inactive	
O=C(/C=C/c1ccc([N+](=O)[O-])cc1)Nc1cccc(C(=O)Nc2ccccc2C(=O)O)c1		4.73% [at 30.8 µM]
CCCCn1c(N)c(N(CC(C)C)C(=O)C2CCN(C(=O)c3ccc(Cl)cc3)CC2)c(=O)[nH]c1=O	inactive	
CCC(=O)Nc1ccc(C(=O)NNC(=O)c2ccc([N+](=O)[O-])cc2)cc1	inactive	
O=C(c1ccc(Br)cc1)N(Cc1cccs1)c1ccc(F)cc1	inactive	
COc1ccccc1OCC(=O)Nc1cccc(S(=O)(=O)NC2=NCCCCC2)c1	inactive	
CCN1C(=O)/C(=C/C=C2/SCCN2C)SC1=S	11.2 µM (active)	
Cc1nc(N)sc1C(=O)N1N=N1	inactive	
CCCCN1C(=O)/C(=C/C=C2\Oc3ccccc3N2CC)SC1=S	1.78 µM (active)	
C=CCOc1ccc(C(c2c(C(=O)O)[nH]c3ccccc23)c2c(C(=O)O)[nH]c3ccccc23)cc1	inactive	
CCN1C/C(=C/c2ccc(N3CCOCC3)cc2)C(=O)/C(=C/c2ccc(N3CCOCC3)cc2)C1	39.8 µM (active)	
CCN(CC)c1nc(SCC(=O)O)nc(N(CC)CC)n1	inactive	
CCOc1ccc(-n2c(SCC(=O)Nc3ccccc3OC)nc3c(oc4ccccc43)c2=O)cc1	inactive	
CN(C)CCCN(C(=O)COc1ccc(Cl)cc1)c1nc2cc3c(cc2s1)OCCO3	inactive	
O=C1c2cccc3cccc(c23)N1Cc1ccc(F)cc1		4.85% [at 30.8 µM]
N#Cc1c(-c2ccccc2)nc(SCc2cccc(Cl)c2)[nH]c1=O	inactive	

SMILES	Potency	activation
CC(Sc1ccccc1)C(=O)NNC(=O)c1csc(N2CCOCC2)n1 (stereo unspecified)		28.3% [at 30.8 µM]
Cc1nn(CCc2nn[nH]n2)c2nc(-c3ccc(C4CCCCC4)cc3)cc(C(F)(F)F)c12	inactive	
CCOC(=O)c1ccc(N2C(=O)c3[nH]nc(-c4ccc(OCC)cc4)c3C2c2cccs2)cc1 (stereo unspecified)	inactive	
COc1ccc(CNC(=O)c2cc(=O)c3cc(C)ccc3o2)cc1	inactive	
O=C(COc1ccccc1Cl)Nc1cccc(S(=O)(=O)NC2=NCCCCC2)c1	inactive	
Cc1ccc2nc(-c3ccc(NC(=O)c4ccco4)cc3)[nH]c2c1		29.2% [at 30.8 µM]
Cc1ccc(-c2nc3ccc(Br)cn3c2Cc2ccccc2C(F)(F)F)cc1	inactive	
COc1cc(/C=C2\SC(=O)N(CC(=O)Nc3cccc(C)c3)C2=O)cc([N+](=O)[O-])c1O	inactive	
COc1ccc(NC(=O)Cn2cnc3sc(C)c(S(=O)(=O)N4CCOCC4)c3c2=O)c(OC)c1		3.18% [at 30.8 µM]
COc1ccc(NC(=O)CS(=O)(=O)Cc2ccccc2)c([N+](=O)[O-])c1		8.04% [at 30.8 µM]
COC(=O)C1(Cc2ccccc2)NC(c2ccc(F)cc2)C2C(=O)N(C)C(=O)C21 (stereo unspecified)		3.32% [at 30.8 µM]
NC(=O)c1sc(=S)n2c1[nH]c(=O)c1sccc12	inactive	
CCOC(=O)c1cc2n(c1N)-c1ccccc1C2=O	31.6 µM (active)	
CC(=O)NC(CCS(C)(=O)=O)C(=O)Nc1cc(C)on1 (stereo unspecified)	inactive	
NS(=O)(=O)c1ccc(-c2cccc(/C=C3\SC(=O)NC3=O)c2)cc1	inactive	
O=c1cc(-c2ccccc2)nc2c(-c3ccccc3)c(C(F)(F)F)[nH]n12	inactive	
CCCOc1c(OC)cccc1C1CC(=O)Nc2cc(OC)c(OC)c(OC)c21 (stereo unspecified)	inactive	
CCCc1cc2c(cc1N(C)S(=O)(=O)c1ccccc1)OCO2	inactive	
Cc1ccc2[nH]cc(C(c3ccccc3)c3cccs3)c2c1 (stereo unspecified)	inactive	
